The panel holds about 79,000 compounds, 15% with a hit somewhere; the sample as a whole holds those more often. A number with no mark means an inactive call. Active and inactive are the calls of the source. No stated cut-off is given here; in the data, active means growth inhibition above about 70%; inactive means the rest.

The nature of the assay: NCI Yeast Anticancer Drug Screen. Data for the rad50 strain (AID 155).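 Further: 0% = growth of vehicle-only cultures of the same strain.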 To be noted: S. cerevisiae rad50 strain growth inhibition; at 50.0 µM (retest, dose inferred, filed as 5.0); hits give high values. Summed up:
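Growth of the mutant yeast was measured after compound exposure and referenced to vehicle-treated cultures.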
Regarding `C/C(=N\NC(=S)SCc1ccccc1)c1ccccn1`, the growth inhibition was 0%. For `CC[C@@]1(O)C(=O)OCc2c1cc1n(c2=O)Cc2cc3c(N)cccc3nc2-1`, the growth inhibition was 84% (active).

In the case of `CN(C)c1ccc(Sc2ccc3nc(N)nc(N)c3c2)cc1`, the growth inhibition was 41%.

For the molecule `CC(=O)OCCOCNC(=S)N/N=C(\C)c1cnccn1`, the growth inhibition was 45%. Regarding `COc1ccc(C2c3cc4c(cc3OC(C)(O)C2C)OCO4)c(OC)c1` (configuration not stated), the growth inhibition was 66%. As to `COc1cc(C2SCC(=O)N2c2ccc(-c3ccc(-n4c(-c5ccccc5)nc5ccccc5c4=O)cc3)cc2)cc(OC)c1OC` (configuration not stated), the growth inhibition was 13%. With `COc1ccc(Br)c(C(=O)Sc2nnnn2-c2cccc(Cl)c2)c1`, the growth inhibition was 71% (active). Take `O=C(NNc1ccnc2cc(Cl)ccc12)/C(=C\c1ccccc1Cl)NC(=O)c1ccccc1`: the growth inhibition was -18%.

On to `CSC(=S)Nc1cccc(C)n1`, for which the growth inhibition is 99% (active). For `O=C(/C=C\c1ccc(Cl)cc1Cl)c1cccs1`, the growth inhibition is 61%. As to `COc1ccc(-c2cn(-c3ccc(I)cc3)c3ncnc(N)c23)cc1`, the growth inhibition was 69%.

On to `CN(C)c1ccc(C(C#N)=C(C#N)C#N)cc1`, for which the growth inhibition was 70% (active). Consider `COc1cc(/C=C2\CCc3ccccc3C2=O)cc(OC)c1OC`, for which the growth inhibition was 6%. Regarding `CC(C)/C(Cl)=N\OC(=O)Nc1cccc(Cl)c1`, the growth inhibition was 47%.

On to `CC1(C)[C@@H]2CC[C@]1(C)[C@H](OC(=O)CSC#N)C2`, for which the growth inhibition was 98% (active). Turning to `NNC(=O)CCc1ccc2ccc3ccccc3c2c1`, the growth inhibition was 7%. For `COc1ccc(/C(C)=N/OC(=O)c2c(-c3ccccc3Cl)noc2C)cc1CN1CCOCC1` the value was 88% (active).

(Values after PubChem BioAssay (NCI).)
